# Measurements reported in PubChem BioAssay (NCATS).
# Inconclusive results are not listed. Calls of active or inactive are those of the source. The call rests on the fitted dose curve; in most records, active means well fitted cell-killing curve with a large enough effect; inconclusive means small, poorly fitted or top-dose-only effect, or effect the other way; inactive means no such curve, though single readings can be large or run the other way. Starred links: 1 amine or outer side, 2 acyl side, 3 side chain; linkers in the order of their positions; H or OH if unused. Positions of bridges follow the written chain, without caps; N, C: chain ends. Non-standard residues stand in square brackets, D forms with d. Residues, ends and D or L forms follow the SMILES beside them. Chains are numbered I, II in the order given. *: point of attachment. Actinocin(9to1) = Cc1c2oc3c(C)ccc(C(=O)[*:1])c3nc-2c(C(=O)[*:2])c(N)c1=O; NMeV = CN[CH](C(=O)O)C(C)C; Cbz = O=C(OCc1ccccc1)*; Sar = CNCC(=O)O
# Experiment: qHTS of pediatric cancer cell lines to identify multiple opportunities for drug repurposing: Confirmatory screen for OHS-50 cells (AID 1347128);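 further: compound exposure lasted 48 h at 37 degrees C; nearly all actives have a fitted effect of over 55% in size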
# Details: OHS-50 osteosarcoma cells viability; series mostly up to 45.9 µM; activity change, negative = cytotoxic: at the top concentration
# Excerpt: Drug repurposing or repositioning has been offered as a strategy for drug development in oncology programs. This approach has special potential for childhood cancers and other rare or orphan diseases, where the expected return on new drug development has been a disincentive to pharmaceuticals.
# In this project we exploit the poly-pharmacology of drugs to discover new indications via phenotypic screening of a panel of 19 well-characterized cell lines derived from solid tumors seen in children and adolescents. The goal is to identify approved drugs with previously unrecognized anticancer properties that has the potential to reveal new mechanisms and biological processes involved in carcinogenesis or drug resistance. We employed a titration-based paradigm (quantitative high-throughput screening or qHTS), where all compounds were tested at multiple concentrations for their effect on cell viability. Concentration-response curves (CRCs) were derived directly from the primary screen, and both potency and efficacy values were used to identify compounds with robust bioactivity profiles. We screened the NIH Chemical Genomics Center (NCGC) Pharmaceutical Collection (NPC) and Mechanism Interrogation Plate (MIPE) small molecule collections of approved and investigational compounds against these cell lines; and measured metabolically active cells after 48 hours of compound treatment as a proxy for cell viability.
# Assay Submitter: Nathalia J. Martinez, National Center for Advancing Translational Sciences, National Institutes of Health, Rockville, MD, USA; email: natalia.martinez@nih.gov
# [1] Shen, M et al. Quantitative high-throughput phenotypic screening of pediatric cancer cell lines identifies multiple opportunities for drug repurposing. Oncotarget 2017 Dec 19;9(4):4758-4772. PMID 29435139.
# The cells were obtained from University of North Carolina (UNC), Pediatric Preclinical Testing Program (PPT), and Coriell Institute (CI).
# qHTS cell viability assay:
# Cells were assayed in growth media at a density of 500-1,000 cells/well. Five microliters of cells were dispensed into 1,536-well, white, solid-bottom, TC-treated plates (Greiner Bio One) using a multidrop dispenser and incubated at 37 degrees C, 5% CO2, under a humidified atmosphere for 5 hours. Twenty-three nanoliters of compounds and controls (neutral control DMSO or positive control bortezomib at final concentration of 2.3 µM) were subsequently transferred by Kalypsys pintool. For primary screens, the MIPE collection was tested at 11-point dilutions (final concentrations range from 0.78 nM to 46 µM) and the NPC collection at 8-point dilutions (final concentrations range from 0.59 nM to 46 µM). Compounds tested in follow-up screens were assayed at 11-point dilutions. Cells were incubated for 48 hours, followed by addition of 3 µL of CellTiter-Glo (Promega). After a 15 min incubation at room temperature, samples were analyzed for luminescence intensity using a ViewLux High-throughput CCD imager equipped with clear filters.
# On the % scale 0 is the no-effect control and ±100 the full control effect; potency means the concentration at half of the fitted maximal effect.
Structure (SMILES),"activity change, negative = cytotoxic",Potency
COC(=O)[C@@H]1[C@H]2C[C@@H]3c4[nH]c5ccccc5c4CCN3C[C@@H]2CC[C@@H]1O,2.42% (inactive),–
Cn1cc(CNCC2CCN(c3ncc(C(=O)NO)cn3)CC2)c2ccccc21,–,0.131 µM (active)
CC(=O)SCC(Cc1ccccc1)C(=O)NCC(=O)OCc1ccccc1 (stereo not given),-12.1% (inactive),–
Cc1ncc(-c2ccnc(Nc3ccc(S(C)(=O)=O)cc3)n2)n1C(C)C,–,3.29 µM (active)
CC(C)N1[N]C(=C2C=c3cc(O)ccc3=N2)c2c(N)ncnc21,–,5.22 µM (active)
Cc1[nH]c(C=C2C(=O)Nc3ccccc32)c(C)c1CCC(=O)O,0.0215% (inactive),–
O=C(C=CC#Cc1cccc(NS(=O)(=O)c2ccccc2)c1)NO,–,5.85 µM (active)
COc1cccc2c1C(=O)c1c(O)c3c(c(O)c1C2=O)C[C@@](O)(C(=O)CO)C[C@@H]3O[C@H]1C[C@H](N)[C@@H](O)[C@H](C)O1,–,1.47 µM (active)
CCS(=O)(=O)Nc1ccc2[nH]c(O)c(C(=Nc3ccc(CN4CCCCC4)cc3)c3ccccc3)c2c1,–,5.22 µM (active)
CN[C@@H]1C[C@H]2O[C@@](C)([C@H]1OC)n1c3ccccc3c3c4c(c5c6ccccc6n2c5c31)C(=O)N[C@H]4O,–,0.585 µM (active)
NS(=O)(=O)OC[C@@H]1C[C@@H](n2ccc3c(N[C@H]4CCc5ccccc54)ncnc32)C[C@H]1O,3.61% (inactive),–
Cn1cnc(=N)c2[nH]cnc21,7.19% (inactive),–
CC(C)C[C@H](NC(=O)CNC(=O)c1cc(Cl)ccc1Cl)B1OC(=O)CC(CC(=O)O)(C(=O)O)O1 (stereo not given in full),–,0.585 µM (active)
CC(=O)[C@]1(O)Cc2c(O)c3c(c(O)c2[C@@H](O[C@H]2C[C@H](N)[C@@H](O)[C@H](C)O2)C1)C(=O)c1ccccc1C3=O,–,1.31 µM (active)
COc1cc2ncnc(Nc3cccc(Br)c3)c2cc1OC,–,10.4 µM (active)
CNC(=O)c1ccc(Nc2cc(Nc3ccccc3S(=O)(=O)C(C)C)c3cc[nH]c3n2)nc1,–,8.27 µM (active)
O=C(Nc1cc2cc[nH]c2cn1)c1ccccc1,–,10.4 µM (active)
CS(=O)(=O)N1CCc2c(-c3cnc(N)nc3)nc(N3CCOCC3)nc21,–,2.93 µM (active)
CC(=O)NCC(=O)N1[C@H]2CC[C@H]1c1cc(Nc3ncc(C(F)(F)F)c(NC4CCC4)n3)ccc12,–,2.61 µM (active)
Cc1cnc(Nc2ccc(CN3CCOCC3)cc2)nc1Nc1cccc(S(=O)(=O)NC(C)(C)C)c1,–,5.22 µM (active)

Structure (SMILES),"activity change, negative = cytotoxic",Potency
COc1ccc2c(c1OC)C(=O)OC2[C@H]1c2c(cc3c(c2OC)OCO3)CCN1C (stereo not given in full),3.13% (inactive),–
O=C(C=CC=Cc1ccc2c(c1)OCO2)N1CCCCC1,-7.04% (inactive),–
CC[C@]12C=CCN3CC[C@@]4(c5cc([C@@]6(C(=O)OC)C[C@H]7C[C@@H](C(C)(F)F)CN(Cc8c6[nH]c6ccccc86)C7)c(OC)cc5N(C)[C@H]4[C@@](O)(C(=O)OC)[C@H]1OC(C)=O)[C@@H]32,15.5% (inactive),–
CC(=O)O[C@H]1C[C@@H]2CC[C@H]3[C@H]4C[C@H]([N+]5(C)CCCCC5)[C@@H](OC(C)=O)[C@@]4(C)CC[C@@H]3[C@@]2(C)C[C@H]1N1CCCCC1,–,16.5 µM (active)
CNC(=O)c1cccc(-c2ccc3c(N4CCOC[C@H]4C)nc(N4CCOC[C@H]4C)nc3n2)c1,–,6.57 µM (active)
O=C1NC(=O)C(=Cc2ccc3nccc(-c4ccncc4)c3c2)S1,–,7.37 µM (active)
COc1cccc2c1C(=O)c1c(O)c3c(c(O)c1C2=O)C[C@@](O)(C(=O)CO)C[C@H]3O[C@H]1C[C@H](N)[C@H](O)[C@H](C)O1,–,2.61 µM (active)
CC(C)(N)c1ccc(-c2nc3ccccc3nc2-c2ccccc2)cc1,–,0.369 µM (active)
Nc1ncn([C@@H]2O[C@H](CO)[C@@H](O)[C@@H]2O)c(=O)n1,–,5.85 µM (active)
Nc1nc2c(c(=O)[nH]1)N(C=O)[C@H](CNc1ccc(C(=O)N[C@@H](CCC(=O)O)C(=O)O)cc1)CN2,-4.38% (inactive),–
CCN(CC)CCNC(=O)c1c(C)[nH]c(C=C2C(=O)Nc3ccc(F)cc32)c1C,–,10.7 µM (active)
CC(C)C[C@@H](C=O)NC(=O)[C@H](CC(C)C)NC(=O)[C@H](CC(C)C)NC(=O)OCc1ccccc1 (Cbz-Leu-Leu-Leu-aldehyde),–,0.928 µM (active)
CC(=O)ON=C1C(c2c(O)[nH]c3cc(Br)ccc23)=Nc2ccccc21,–,14.7 µM (active)
Oc1cc(-c2nc(-c3ccccc3)[nH]c2-c2ccncc2)ccc1Cl,–,18.5 µM (active)
C[C@@H](Oc1ccc2[nH]nc(C=Cc3cnn(CCO)c3)c2c1)c1c(Cl)cncc1Cl,–,4.14 µM (active)
COC(=O)C=CC(=O)OC,0.151% (inactive),–
"Cc1c2oc3c(C)ccc(C(=O)NC4C(=O)NC(C(C)C)C(=O)N5CCCC5C(=O)N(C)CC(=O)N(C)C(C(C)C)C(=O)OC4C)c3nc-2c(C(=O)NC2C(=O)NC(C(C)C)C(=O)N3CCCC3C(=O)N(C)CC(=O)N(C)C(C(C)C)C(=O)OC2C)c(N)c1=O (stereo not given) (I: TVP[Sar][NMeV] / II: TVP[Sar][NMeV]; ester I:1-I:C, II:1-II:C; linker I:N-II:N via Actinocin(9to1); configuration not given here)",–,0.0369 µM (active)
Cc1cnc(Nc2ccc(N3CCN(C)CC3)cc2)nc1Nc1cccc(S(=O)(=O)NC(C)(C)C)c1,–,2.93 µM (active)
C=CC(=O)Nc1cccc(Nc2nc(NC3CCC(N(C)C)CC3)nc3c2ncn3C(C)C)c1 (stereo not given),–,2.08 µM (active)
COc1ccc(Nc2cc(-c3cnc(N)nc3)nc(N3CCOCC3)n2)cn1,–,6.57 µM (active)
